From PubChem BioAssay AID434970 (Sanford-Burnham Center for Chemical Genomics, 2010)
Screen size: about 11,000 compounds; about 310 (2.8%) were called active. No stated cut-off is given here; in the data, active means activity change below about -85%; inactive means the rest. What follows is part of a selection rich in actives, with near analogues and random picks from the rest.

Tested on: intestinal alkaline phosphatase [Mus musculus]
Assay: activators of mouse IAP, confirmation, biochemical, luminescence, single concentration (AID 434970)
Conditions: purified mouse IAP, CDP-Star luminescence, 30 min, at 10 µM; activation factor: measured here: IAP activation factor, stronger effect = higher value; activity change, negative = activation: stronger effect = lower value

| SMILES | activation factor | activity change, negative = activation |
| --- | --- | --- |
| Cc1ccc(C)c(CN2CCC(CNC(=O)Nc3ccc(C)c(F)c3)CC2)c1 | 2.16 | -116% (active) |
| O=C(CC1Sc2ccccc2NC1=O)OCC(=O)N1CCc2ccccc21 (stereo not given) | 1.11 | -10.6% (inactive) |
| COc1cc2c(cc1OC)[C@@H](NC(=O)COc1ccccc1)[C@H](OCc1ccccc1)C2 | 1.07 | -6.55% (inactive) |
| O=C(O)C1=C(C(=O)Nc2ccc(F)c(Cl)c2)CCCC1 | 0.98 | 2% (inactive) |
| CCOc1ccc2nc(SCC(=O)N(C)C3CCS(=O)(=O)C3)[nH]c2c1 (stereo not given) | 0.928 | 7.2% (inactive) |
| COc1ccc(-c2nnc(SCC(=O)N3CCOCC3)n2C)cc1OC | 1.07 | -7.45% (inactive) |
| C#CCOCCOCCOCCNc1nc(N2CCOCC2)nc(N2CCN(C(=O)CCCCCCCCCCNC(=O)[C@H]([C@@H](C)CC)n3cc(CCCCN=C(N)N)nn3)CC2)n1 | 2.37 | -137% (active) |
| NS(=O)(=O)c1ccc(N2N=C(c3ccccc3)CC2c2ccccc2)cc1 (stereo not given) | 1.6 | -59.6% (inactive) |
| Cc1cccc(NC(=O)C2=C(O)c3ccccc3N(C)S2(=O)=O)c1 | 0.998 | 0.2% (inactive) |
| CCOc1ccc(Br)cc1S(=O)(=O)Nc1ccccc1N1CCOCC1 | 0.919 | 8.1% (inactive) |
| C=CCNC(=O)c1nc2ccccc2s1 | 0.92 | 8% (inactive) |
| COc1ccccc1NS(=O)(=O)c1ccc(C)c(C(N)=O)c1 | 0.925 | 7.5% (inactive) |
| COc1cccc(NC(=O)Nc2ccc(C(C)(C)C)cc2)c1 | 2.18 | -118% (active) |
| O=C(CN1C(=O)C2CC=CCC2C1=O)Nc1ccc(S(=O)(=O)NC2=NCCCCC2)cc1 (stereo not given) | 0.903 | 9.65% (inactive) |
| CCCCOc1ccc(NC2=NC3(CCCCC3)N=C(N)N2)cc1 | 5.53 | -453% (active) |
| COc1cc(CN(C2CC2)S(=O)(=O)c2ccccc2Br)cc(OC)c1 | 1.07 | -7.4% (inactive) |
| C=C(C)c1cccc(C(C)(C)NC(=O)NCC2COCCO2)c1 (stereo not given) | 1.09 | -9.1% (inactive) |
| O=C1[C@@H](Oc2ccccc2)[C@@H](c2ccccc2)N1c1ccccc1 | 0.938 | 6.25% (inactive) |
| CCSc1nnc(NC(=O)CCNS(=O)(=O)c2cc(Br)cnc2N)s1 | 0.825 | 17.4% (inactive) |
| O=C(N/N=C/c1ccc([N+](=O)[O-])o1)c1ccccc1NS(=O)(=O)c1cccs1 | 0.375 | 62.5% (inactive) |
| S=C(Nc1ccc(Cl)c(Cl)c1)NC1CCCCC1 | 1.9 | -90.1% (inactive) |
| NC(=O)CSc1nnc(-c2cccnc2)n1CCc1ccccc1 | 0.957 | 4.35% (inactive) |

| SMILES | activation factor | activity change, negative = activation |
| --- | --- | --- |
| CNC[C@H]1Oc2ccc(NC(=O)Nc3ccc(OC)cc3)cc2C(=O)N([C@@H](C)CO)C[C@H]1C | 2.23 | -123% (active) |
| Cc1ccc(NC(=O)c2ncn(CC(=O)NCC(C)c3ccccc3)n2)cc1C (stereo not given) | 0.995 | 0.5% (inactive) |
| CC(O)[C@H](NC(=O)C1(c2ccccc2)CCN(C(=O)OC(C)(C)C)CC1)C(=O)O (stereo not given in full) | 1.15 | -15.3% (inactive) |
| CCOC(=O)C1(C)/C(=N/Nc2ccccc2Cl)C(=O)C(=O)N1c1ccccc1 (stereo not given) | 0.886 | 11.4% (inactive) |
| COc1ccc(NC(=O)C(=O)NCCN2CCN(C(=O)C(c3ccccc3)c3ccccc3)CC2)cc1 | 1.05 | -5.05% (inactive) |
| CCOC(=O)N1CCN(C(=O)Nc2ccc(Cl)cc2Cl)CC1 | 1.02 | -1.6% (inactive) |
| O=S1(=O)c2ccccc2OC(COCc2ccccc2)CN1Cc1ccccc1 (stereo not given) | 1.13 | -13.2% (inactive) |
| O=C(CCCNS(=O)(=O)c1cccs1)N1CCN(c2ccc(F)cc2)CC1 | 0.934 | 6.55% (inactive) |
| COCCn1c(-c2cc(OC)c(OC)c(OC)c2)nc2oc3ccccc3c(=O)c2c1=O | 0.931 | 6.9% (inactive) |
| Cc1cc(Cl)ccc1NC(=S)NCCC(c1ccccc1)c1ccccc1 | 2.05 | -105% (active) |
| COC(=O)c1cccc(NC(=O)Nc2ccc(Cl)cc2)c1 | 1.48 | -47.6% (inactive) |
| COc1ccccc1/C=C/CN1CCC(n2nccc2NC(=O)CCc2ccccc2)CC1 | 2.21 | -121% (active) |
| COc1ccc(CCNC(=O)NC2CCCCC2)cc1 | 0.976 | 2.4% (inactive) |
| Cc1ccc(NC(=O)C2CCCNC2=O)nc1 (stereo not given) | 0.929 | 7.05% (inactive) |
| Cc1cccc(NC(=O)NCC2CCN(c3ccc(S(=O)(=O)N4CCOCC4)cc3)CC2)c1 | 2.56 | -156% (active) |
| COc1ccc(S(=O)(=O)N(C)C[C@H]2Oc3ccc(NC(=O)Nc4ccc5c(c4)OCO5)cc3C(=O)N([C@H](C)CO)C[C@@H]2C)cc1 | 1.86 | -86.1% (inactive) |
| COc1cccc(CN(CC(=O)NC2CCCC2)C(=O)Cn2nnc(-c3cccs3)n2)c1 | 1.07 | -7.3% (inactive) |
| COc1ccc(N2C(=O)CCC(C(=O)NCc3cccnc3)C2c2ccc(OC)c(OC)c2)cc1 (stereo not given) | 0.977 | 2.3% (inactive) |
| C[C@H](CO)N1C[C@H](C)[C@@H](CN(C)S(=O)(=O)c2ccc(F)cc2)Oc2ccc(NC(=O)Nc3ccccc3)cc2C1=O | 1.91 | -91.2% (inactive) |
| O=C(CCl)Oc1ccc2occ(C(=O)c3cccs3)c2c1 | 0.89 | 11% (inactive) |
| CCOC(=O)C1CCN(CCC(=O)Nc2ccccc2Cl)CC1 | 0.996 | 0.35% (inactive) |
| Cc1cccc(N/C(N)=N/c2nc(C)cc(C)n2)c1 | 1.05 | -4.7% (inactive) |

| SMILES | activation factor | activity change, negative = activation |
| --- | --- | --- |
| Cc1ccc(Nc2c3c(nc4ncnn24)CC(C)CC3)cc1 (stereo not given) | 1.02 | -2.1% (inactive) |
| COc1ccc(OC)c(N)c1 | 0.877 | 12.3% (inactive) |
| COc1ccc(CC(=O)N[C@@H]2c3ccccc3CC[C@@H]2OCc2ccccc2)cc1 | 1.19 | -18.9% (inactive) |
| O=C(CSc1ncn[nH]1)CSc1ncn[nH]1 | 0.517 | 48.3% (inactive) |
| CN1CCN(CCc2nc3cc(NC(=O)COc4ccccc4)ccc3n2C)CC1 | 0.96 | 4.05% (inactive) |
| Cc1cccc(-n2nnc(C(=O)NC3CCCc4ccccc43)c2N)c1 (stereo not given) | 1.01 | -1.4% (inactive) |
| CCOP(=O)(OCC)C(NC(=O)Nc1ccc(C)c(Cl)c1)c1ccccc1 (stereo not given) | 2.59 | -159% (active) |
| O=C1OCCN1C(=O)[C@H]1[C@H](c2ccc([N+](=O)[O-])cc2)C(c2ccccc2)=NN1c1ccc(Br)cc1 | 0.908 | 9.2% (inactive) |
| C#CCOCCOCCOCCNc1nc(N2CCN(C(=O)CCCCCCCCCCNC(=O)[C@H](CCCCN)n3cc(C)nn3)CC2)nc(N2CCN(C(=O)CCCCCCCCCCNC(=O)[C@@H]([C@H](C)CC)n3cc(CCCCCN)nn3)CC2)n1 | 3.63 | -263% (active) |
| COc1ccc(C2=NOC(Cn3nc(-c4ccccc4)cc3C(=O)NCc3ccc(C)cc3)C2)cc1 (stereo not given) | 1.57 | -57.5% (inactive) |
| CCOc1ccc(-n2c(SCC(=O)NCc3ccco3)nc3c(c2=O)SCC3)cc1 | 0.865 | 13.5% (inactive) |
| Cc1ccc(NC(=O)Nc2ccc3c(c2)N(C)C(=O)CS3)cc1C | 1.92 | -91.7% (inactive) |
| CC[C@]12c3[nH]c4cc(-c5ccco5)ccc4c3CCN1C(=O)[C@@H](CC(=O)NCc1ccco1)C[C@@H]2C(=O)N1CCN(C(=O)C2CC2)CC1 | 1.23 | -22.7% (inactive) |
| NC(=O)CSCc1cccc(Br)c1 | 1.01 | -0.9% (inactive) |
| O=S(=O)(N[C@H](CO)c1ccccc1)c1ccc(Br)cc1F | 1.03 | -2.75% (inactive) |
| O=C(Nc1ccccc1)Nc1nc(-c2ccc(F)c(F)c2)cs1 | 1.75 | -75.4% (inactive) |
| O=C(Nc1ccc(F)cc1)Nc1cc(OCC(F)(F)F)cc(OCC(F)(F)F)c1 | 2.11 | -111% (active) |
| O=P(OC1CCS(=O)(=O)C1)(c1ccccc1)c1ccccc1 (stereo not given) | 0.921 | 7.85% (inactive) |
| CCc1cc(Cn2nc(-c3ccccc3)cc2C(=O)NCc2ccccc2OC)on1 | 1.99 | -99.1% (active) |
| Cc1ccccc1C1C(C#N)=C2N=C(N)c3c(sc4c3CCCCC4)N2C2=C1C(=O)CCC2 (stereo not given) | 0.831 | 16.9% (inactive) |
| CCCCNS(=O)(=O)CCNCCc1ccccc1 | 1.1 | -10.1% (inactive) |
| CCOc1ccccc1N1CCN(S(=O)(=O)c2ccc3c4c(cccc24)C(=O)N3)CC1 | 0.442 | 55.8% (inactive) |

| SMILES | activation factor | activity change, negative = activation |
| --- | --- | --- |
| COc1cccc(C(=O)NC2CC3CCCC(C2)N3CC(=O)Nc2ccc(N(C)C)cc2)c1 (stereo not given) | 0.99 | 1% (inactive) |
| O=C(Nc1cccc(Cl)c1)NC1(C(=O)NCc2cccs2)CCCCC1 | 1.62 | -61.7% (inactive) |
| COc1ccc(S(=O)(=O)N(C)C[C@H]2Oc3ccc(NC(=O)NC4CCCCC4)cc3C(=O)N([C@H](C)CO)C[C@@H]2C)cc1 | 2.74 | -174% (active) |
| Cn1ncc(Cl)c1C(=O)Nc1cccc(Cl)c1 | 1.01 | -1.1% (inactive) |
| COc1ccc(Cl)cc1C(=O)NCc1cnn(C)c1C | 0.932 | 6.75% (inactive) |
| CCCCCOc1ccc(C(=O)CCC(=O)NNC(=O)c2ccncc2)cc1 | 3.52 | -252% (active) |
| O=C(CCCC(=O)N(CC(=O)NC1CCCCC1)Cc1ccccc1)Nc1ccccn1 | 1.16 | -15.6% (inactive) |
| CC(C)Oc1ccc(/C=N/NC(=O)C(CSCc2ccccc2)NC(=O)c2ccc([N+](=O)[O-])cc2)cc1 (stereo not given) | 0.941 | 5.95% (inactive) |
| CCCCN1CCS(=O)(=O)N(Cc2ccccc2Br)CC(C(=O)OC)C1 (stereo not given) | 0.992 | 0.8% (inactive) |
| CCC1CCC(NC(=O)Nc2cccc(OC)c2)CC1 (stereo not given) | 2.37 | -137% (active) |
| COc1ccc(CCNc2nc(-c3ccco3)cc(C(F)(F)F)n2)cc1OC | 0.889 | 11.2% (inactive) |
| CC(C)CN(C(=O)COC(=O)Cn1cnc2ccccc2c1=O)C1CCS(=O)(=O)C1 (stereo not given) | 0.927 | 7.25% (inactive) |
| COc1ccc(-n2c(COc3ccccc3)nnc2SCC(N)=O)cc1 | 0.967 | 3.3% (inactive) |
| CSc1ccccc1NC(=O)Nc1cccc(Cl)c1 | 1.48 | -48.5% (inactive) |
| COc1ccc(CNC(=S)Nc2ccc(F)c(Cl)c2)cc1OC | 1.56 | -56.2% (inactive) |
| CC(C)CCNC(=O)COc1ccc2c(c1)C(=O)CC(C)(C)O2 | 1 | -0.15% (inactive) |
| COc1ccccc1CN1CCC(n2nccc2NC(=O)CCCc2ccccc2)CC1 | 2.08 | -108% (active) |
| Nc1c(C(=O)NCCc2ccccc2)nnn1Cc1ccc(Cl)cc1 | 1.1 | -9.55% (inactive) |
| CCN1CCN(CCC(=O)Nc2cccc(OC)c2)CC1 | 0.925 | 7.45% (inactive) |
